Data taken from PubChem BioAssay (NCI).
About 79,000 compounds went through this panel and 15% of them were active in at least one assay; those are over-represented in the sample as a whole. Activity calls are given as the source filed them. Rule as the data show it: active = growth inhibition above about 70%; inactive = the rest.

Assays:
[1] = NCI Yeast Anticancer Drug Screen. Data for the rad52 strain (AID 147);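 also: 0% = growth of vehicle-treated control cultures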; settings: S. cerevisiae rad52 mutant growth inhibition, stronger effect = higher value
How it was run: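 Screen used a yeast mutant impaired in DNA repair. After compound exposure, growth was measured. Values reflect inhibition compared with vehicle-treated cells.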

[2] = NCI Yeast Anticancer Drug Screen. Data for the wt1 strain (AID 149);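 also: 0% = growth of vehicle-treated wt1 cultures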; settings: S. cerevisiae wt1 strain (SPY 50644) growth inhibition, stronger effect = higher value
How it was run: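 Growth inhibition read against vehicle controls after compound exposure of the wt1 yeast strain.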

[3] = NCI Yeast Anticancer Drug Screen. Data for the rad50EPP+ strain (AID 151);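 also: 0% = growth of vehicle-treated control cultures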; settings: S. cerevisiae rad50 mutant strain, stronger effect = higher value
How it was run: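 Exposing the rad50EPP+ strain to each compound, growth was compared with vehicle-only cultures to give inhibition.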

[4] = NCI Yeast Anticancer Drug Screen. Data for the mgt1 strain (AID 153); settings: S. cerevisiae mgt1 mutant growth inhibition, stronger effect = higher value
How it was run: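 Genetically defined yeast (mgt1) treated with compound; inhibition of growth expressed against vehicle-treated controls.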

[5] = NCI Yeast Anticancer Drug Screen. Data for the rad50 strain (AID 155);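 also: 0% = growth of vehicle-only cultures of the same strain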; settings: S. cerevisiae rad50 strain growth inhibition, stronger effect = higher value
How it was run: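 Readout: growth inhibition relative to vehicle-treated cultures. Compound exposure was carried out in a genetically defined yeast strain deficient in DNA damage repair.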

[6] = NCI Yeast Anticancer Drug Screen. Data for the mec2-1 strain (AID 157); settings: S. cerevisiae mec2-1 strain, stronger effect = higher value
How it was run: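 Readout is yeast growth inhibition, normalised to vehicle-treated controls, in the mec2-1 strain exposed to compound.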

[7] = NCI Yeast Anticancer Drug Screen. Data for the rad14 strain (AID 159);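 also: 0% = growth of vehicle-treated control cultures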; settings: S. cerevisiae rad14 strain growth inhibition, stronger effect = higher value
How it was run: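 Growth inhibition vs vehicle controls; genetically altered yeast strain (DNA damage repair defect) treated with test compounds.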

[8] = NCI Yeast Anticancer Drug Screen. Data for the CLN2oe strain (AID 163);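 also: 0% = growth of vehicle-only control cultures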; settings: S. cerevisiae CLN2oe strain, stronger effect = higher value
How it was run: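 Values reflect how much compound exposure reduced yeast growth, referenced to vehicle-exposed cells. Assay organism is a strain with a defined genetic change affecting cell-cycle control.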

[9] = NCI Yeast Anticancer Drug Screen. Data for the cln2 rad14 strain (AID 165);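 also: 0% = growth equal to vehicle treated cultures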; settings: S. cerevisiae cln2 rad14 strain, stronger effect = higher value
How it was run: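 Relative to vehicle controls, growth inhibition of compound-treated cln2 rad14 yeast was recorded.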

[10] = NCI Yeast Anticancer Drug Screen. Data for the bub3 strain (AID 167); settings: S. cerevisiae bub3 mutant strain, stronger effect = higher value
How it was run: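 Readout: yeast growth inhibition, expressed relative to vehicle-only wells. The test organism is a mutant strain from a panel with lesions in DNA repair or checkpoint genes.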

[11] = NCI Yeast Anticancer Drug Screen. Data for the wt2 strain (AID 169);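 also: 0% = growth of vehicle-treated yeast cultures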; settings: S. cerevisiae wt2 strain growth inhibition, stronger effect = higher value
How it was run: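 Values express reduction in yeast growth under compound treatment, referenced to vehicle-treated cells.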

[12] = NCI Yeast Anticancer Drug Screen. Data for the mlh1 strain (AID 171);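 also: 0% = growth of vehicle-treated control cultures of the same strain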; settings: S. cerevisiae mlh1 strain growth inhibition, stronger effect = higher value
How it was run: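 Steps: expose the defined-mutant yeast strain to compound; expose a parallel culture to vehicle; measure growth; express compound effect as inhibition relative to the vehicle culture.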

[13] = NCI Yeast Anticancer Drug Screen. Data for the sgs1 strain (AID 173);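 also: 0% = growth of vehicle-only control cultures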; settings: S. cerevisiae sgs1 mutant, stronger effect = higher value
How it was run: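 Treat defined-mutant yeast with compound; measure growth; calculate inhibition relative to vehicle-treated cells.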

[14] = NCI Yeast Anticancer Drug Screen. Data for the mlh1 rad18 strain (AID 175); settings: S. cerevisiae mlh1 rad18 strain growth inhibition, stronger effect = higher value
How it was run: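 Test agents were incubated with a yeast strain of defined genotype (DNA damage repair defect). Inhibition of growth was derived by comparison with vehicle-exposed cultures.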

[15] = NCI Yeast Anticancer Drug Screen. Data for the rad18 strain (AID 177); settings: S. cerevisiae rad18 mutant growth inhibition, stronger effect = higher value
How it was run: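 A genetically defined yeast mutant impaired in DNA damage repair was treated with test compounds, then its growth was measured against cultures receiving vehicle alone.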

[16] = at 5.0 µM (retest, dose inferred, filed as 0.5)
[17] = at 50.0 µM (retest, dose inferred, filed as 5.0)

Measured: growth inhibition

O=C(NCCCNCCCNC(=O)c1cc(-c2ccccc2)nc2ccccc12)c1cc(-c2ccccc2)nc2ccccc12
active: [7]; at 100.0 µM 82% | [14]; [17] 78% | [14]; at 50.0 µM 89.4%
inactive: [1]; at 1.2 µM -4% | [1]; at 3.7 µM -2% | [1]; at 11.0 µM -4% | [1]; at 33.0 µM 6% | [1]; at 100.0 µM 11% | [2]; at 1.2 µM -1% | [2]; at 3.7 µM -1% | [2]; at 11.0 µM -3% | [2]; at 33.0 µM -2% | [2]; at 100.0 µM -5% | [3]; at 1.2 µM -1% | [3]; at 3.7 µM 5% | [3]; at 11.0 µM 14% | [3]; at 33.0 µM 24% | [3]; at 100.0 µM 19% | [4]; at 1.2 µM -2% | [4]; at 3.7 µM -1% | [4]; at 11.0 µM -3% | [4]; at 33.0 µM 20% | [4]; at 100.0 µM 61% | [5]; at 1.2 µM -3% | [5]; at 3.7 µM -2% | [5]; [16] -13% | [5]; at 11.0 µM -4% | [5]; at 33.0 µM 27% | [5]; [17] 54% | [5]; at 50.0 µM 37.3% | [5]; at 100.0 µM 51% | [6]; at 1.2 µM -2% | [6]; at 3.7 µM -4% | [6]; [16] -11% | [6]; at 11.0 µM -5% | [6]; at 33.0 µM 10% | [6]; [17] 19% | [6]; at 50.0 µM 37.7% | [6]; at 100.0 µM 47% | [7]; at 1.2 µM -1% | [7]; at 3.7 µM -1% | [7]; at 11.0 µM 4% | [7]; at 33.0 µM 58% | [8]; at 1.2 µM -3% | [8]; at 3.7 µM -1% | [8]; at 11.0 µM -4% | [8]; at 33.0 µM 14% | [8]; at 100.0 µM 24% | [9]; [16] 40% | [9]; [17] 42% | [9]; at 50.0 µM 37.8% | [10]; at 1.2 µM -3% | [10]; at 3.7 µM -1% | [10]; [16] 3% | [10]; at 11.0 µM -1% | [10]; at 33.0 µM 11% | [10]; [17] 58% | [10]; at 50.0 µM 64.1% | [10]; at 100.0 µM 44% | [11]; at 1.2 µM -3% | [11]; at 3.7 µM -4% | [11]; at 11.0 µM -4% | [11]; at 33.0 µM 1% | [11]; at 100.0 µM 11% | [12]; at 1.2 µM -4% | [12]; at 3.7 µM -1% | [12]; at 11.0 µM -1% | [12]; at 33.0 µM 16% | [12]; at 100.0 µM 46% | [13]; at 1.2 µM -3% | [13]; at 3.7 µM -2% | [13]; at 11.0 µM -1% | [13]; at 33.0 µM 7% | [13]; at 100.0 µM 11% | [14]; [16] 17% | [15]; at 1.2 µM -4% | [15]; at 3.7 µM -3% | [15]; at 11.0 µM -4% | [15]; at 33.0 µM 13% | [15]; at 100.0 µM 34%

COc1ccc(/C(C)=N/OC(=O)c2c(-c3ccccc3Cl)noc2C)cc1CN1CCOCC1
inactive: [1]; at 1.2 µM 21% | [1]; at 3.7 µM 23% | [1]; at 11.0 µM 19% | [1]; at 33.0 µM 34% | [2]; at 1.2 µM -7% | [2]; at 3.7 µM -10% | [2]; at 11.0 µM -14% | [2]; at 33.0 µM -7% | [2]; at 100.0 µM 39% | [3]; at 1.2 µM -36% | [3]; at 3.7 µM -39% | [3]; at 11.0 µM -41% | [3]; at 33.0 µM -32% | [3]; at 100.0 µM -27% | [4]; at 1.2 µM -3% | [4]; at 3.7 µM -5% | [4]; at 11.0 µM 0% | [4]; at 33.0 µM 36% | [5]; at 1.2 µM -39% | [5]; at 3.7 µM -28% | [5]; [16] 63% | [5]; at 11.0 µM -20% | [5]; at 33.0 µM 21% | [5]; at 50.0 µM 64.7% | [6]; at 1.2 µM -25% | [6]; at 3.7 µM 2% | [6]; [16] 68% | [6]; at 11.0 µM -12% | [6]; at 33.0 µM 7% | [6]; at 50.0 µM 14.3% | [6]; at 100.0 µM 50% | [7]; at 1.2 µM -8% | [7]; at 3.7 µM -17% | [7]; at 11.0 µM -20% | [7]; at 33.0 µM 45% | [8]; at 1.2 µM -12% | [8]; at 3.7 µM -7% | [8]; at 11.0 µM 8% | [8]; at 33.0 µM 17% | [8]; at 100.0 µM 60% | [9]; [16] 46% | [9]; at 50.0 µM 45.8% | [10]; at 1.2 µM -6% | [10]; at 3.7 µM -7% | [10]; [16] 17% | [10]; at 11.0 µM -18% | [10]; at 33.0 µM 5% | [10]; at 50.0 µM 58.8% | [10]; at 100.0 µM 50% | [11]; at 1.2 µM -18% | [11]; at 3.7 µM -27% | [11]; at 11.0 µM -21% | [11]; at 33.0 µM -7% | [11]; at 100.0 µM 65% | [12]; at 1.2 µM -22% | [12]; at 3.7 µM -16% | [12]; at 11.0 µM -27% | [12]; at 33.0 µM 14% | [13]; at 1.2 µM -30% | [13]; at 3.7 µM -29% | [13]; at 11.0 µM -19% | [13]; at 33.0 µM 30% | [15]; at 1.2 µM -16% | [15]; at 3.7 µM -14% | [15]; at 11.0 µM -2% | [15]; at 33.0 µM 21%
active: [1]; at 100.0 µM 75% | [4]; at 100.0 µM 87% | [5]; [17] 88% | [5]; at 100.0 µM 70% | [6]; [17] 98% | [7]; at 100.0 µM 91% | [9]; [17] 97% | [10]; [17] 97% | [12]; at 100.0 µM 85% | [13]; at 100.0 µM 78% | [15]; at 100.0 µM 74%
